High-throughput results from PubChem BioAssay.
Hits are enriched below; roughly 6% of the tested compounds scored in any of these assays.
D3 antag = D3 dopamine receptor (human) antagonism; P35462; D3R cells, DiscoveRx beta-arrestin luminescence, antagonist mode; stronger effect = lower value; max response, negative = inhibition, %; 2.5% of 360,000 active; AID 652054; in the data active = max response below about -50%; inconclusive = no clear call, values can overlap the other calls; also: % is scaled to controls: 0 for no effect and ±100 for the full control effect
Target sequence (P35462 whole entry, looked up): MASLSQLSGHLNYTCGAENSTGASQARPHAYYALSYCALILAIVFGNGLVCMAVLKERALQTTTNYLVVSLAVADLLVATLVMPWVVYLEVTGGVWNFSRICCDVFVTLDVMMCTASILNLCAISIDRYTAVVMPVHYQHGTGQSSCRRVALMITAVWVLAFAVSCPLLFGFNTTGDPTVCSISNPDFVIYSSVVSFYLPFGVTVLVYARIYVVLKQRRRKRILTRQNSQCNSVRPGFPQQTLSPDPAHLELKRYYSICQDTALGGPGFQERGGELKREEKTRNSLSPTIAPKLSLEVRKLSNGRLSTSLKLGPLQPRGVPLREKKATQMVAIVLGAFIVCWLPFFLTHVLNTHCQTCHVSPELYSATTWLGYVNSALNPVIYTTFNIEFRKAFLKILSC
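Cells expressing the human receptor were seeded at 1500 cells/well, incubated overnight at 37 degrees C in 5% CO2, then exposed to library compounds with dopamine controls for 90 minutes at 37 degrees C before luminescent detection.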
D1 antagonist = antagonists of human D1 dopamine receptor | HEK293 TREx D1 cells, calcium flux, dopamine EC80; stronger effect = lower value | activity change, negative = inhibition, % at 10 µM | 3.2% of 360,000 active | P21728; in the data active = activity change below about -30%; also: % is scaled to controls: 0 for no effect and ±100 for the full control effect
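Calcium flux readout: force-coupled, inducible Hek293 Trex D1 line, cells induced overnight at 30 C with tetracycline, dye-loaded 30–90 min at RT. Antagonism scored against EC80 dopamine challenge given 180 s after compound.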
D1 PAM = enhances dopamine response at the human D1 receptor; potentiation, % at 10 µM; P21728; HEK293 TREx D1 cells, calcium flux, dopamine EC20 potentiation; 0.036% of 360,000 active; in the data active = potentiation above about 30%; also: 0% is about no effect
D3 ag = activates the human D3 dopamine receptor. P35462. D3R DiscoveRx beta-arrestin cells, luminescence, 90 min. max activation, %. 0.58% of 410,000 active. AID 652048; in the data active = max activation above about 30%; also: 0% is about no effect
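Agonist mode: compounds and dopamine controls were applied to plated cells for 90 min at 37 degrees C after an overnight attachment at 1500 cells/well. Luminescent read-out followed 30 - 60 minutes at room temperature with DiscoveRx detection reagent.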
D1 agonist = agonists of human D1 dopamine receptor | P21728 | HEK293 T-REx D1 cells, calcium flux, agonist mode | activation, % at 2 µM | 1% of 360,000 active | AID 504660; in the data active = activation above about 30%; also: 0% is about no effect
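Agonism was scored from calcium flux recorded over 180 s (1 read/s) after pintool compound addition, following a 10-cycle baseline. Cells were inducible force-coupled HEK293 TREx D1, plated overnight at 30 C and loaded with no-wash calcium dye.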
Numbers without * were called inactive; ? = inconclusive; · = no result given; ! = a repeat was not active.

SMILES	D3 antag	D1 antagonist	D1 PAM	D3 ag	D1 agonist
O=C(CCN1CCCCCC1)Nc1ccc(F)c(F)c1	-61.9*	-11.0	3.7	-11.7	12.9
Cc1ccc(S(=O)(=O)CC(=O)N2CCN(c3nc4c(F)cccc4s3)CC2)cc1	·	·	-1.6	-10.0	56.4*
CN1C(=O)c2ccccc2Sc2ccc(NC(=O)Nc3ccccc3F)cc21	·	4.1	4.0	-9.4	0.5
COC(=O)c1cc(OC)c(OC)cc1NC(=O)Cn1nnc(-c2ccccc2Cl)n1	6.4	-1.8	0.6	51.9*	2.3
O=C(/C=C/c1cccc([N+](=O)[O-])c1)N1CCN(c2ccccc2F)CC1	1.5	-58.4*	-7.5	4.1	0.0
O=C1CC(c2ccco2)CC(O)=C1C=Nc1ccccc1-c1ccccc1 (configuration not stated)	-104.8*	-12.1	-5.0	-13.9	2.0
CN(C)c1nc(SCC#N)nc(N(C)C)n1	16.2	-74.3*	-7.7	-1.3	-0.3
COc1ccc2[nH]c3c(c2c1)CCN1C(=O)C(CC(=O)NCCC2=CCCCC2)C[C@H](C(=O)N(C(C)C)C(C)C)[C@@]31C (some centres not stated)	-3.3	·	·	30.5*	·
O=C(C1=C(O)C(=O)N(CCN2CCOCC2)C1c1ccc([N+](=O)[O-])cc1)c1cccs1 (configuration not stated)	-4.1	-75.2*	-0.9	-10.0	1.8
COc1ccccc1N(CC(N)=O)S(=O)(=O)c1ccc(C)cc1	-76.5*	-3.5	-7.0	9.4	2.4
O=C(Nc1ccc2c(c1)CCCN2C(=O)c1cccs1)c1c(F)cccc1F	-11.1	-18.5	-7.0	-1.8	3.7
CCOC(=O)c1cc(C(=O)NN)c(C)nc1C	?	-87.1*	-5.1	-1.7	3.3
COc1cc(OC)c2c(C)cc(=O)oc2c1C(CCN1CCN(c2ccccc2)CC1)c1ccc2c(c1)OCO2 (configuration not stated)	-13.3	-79.5*	-9.3	29.5	4.6
Cc1ccc(NC(=O)C2CCN(S(=O)(=O)c3cccs3)CC2)cc1	-19.8	-37.4*!	-11.4	-5.7	22.4
CN=C1S/C(=C\c2cc(C)n(-c3ccccc3F)c2C)C(=O)N1C	-5.2	-43.4*	-4.3	-2.1	6.0
O=c1c2ccccc2sn1-c1ccccc1	-98.0*	12.6	-5.7	-2.8	1.7
COc1ccc(NC(=O)C2CCN(Cc3cnn(-c4ccccc4)c3-n3cccc3)CC2)cc1OC	-73.3*	-34.0*	-5.7	-15.6	35.3*
CN1CCN(C(=O)C2CCCN(S(=O)(=O)c3ccc(Br)cc3)C2)CC1 (configuration not stated)	-27.0	14.6	2.9	-11.4	3.5
CCOc1ccc(-c2c(C(=O)N/N=C/c3ccc(O)cc3)nnn2-c2nonc2N)cc1	-7.8	40.0	-20.0	-0.5	1.8
Clc1ccc(CCNC(c2nnc(-c3ccccc3)o2)c2ccccc2Cl)cc1 (configuration not stated)	·	-10.0	6.7	-13.9	68.8*
CN(C)c1ccc(NC(=O)CN2C(=O)c3ccccc3Sc3ccc(C(=O)N4CCCC4)cc32)cc1	·	15.2	-5.0	-0.4	-0.4
O=C(Nc1ccc(OCc2cc(=O)n3c4c(sc3n2)CCCC4)cc1)c1ccc(F)cc1	·	9.5	3.1	0.5	1.7
Cc1cc(OCCOCCN(C)C)ccc1Cl	0.0	-6.1	5.2	-7.5	5.9
CCOc1ccccc1NC(=O)CN1C(=O)C2(SCC(=O)N2c2ccc(C)cc2)c2ccccc21 (configuration not stated)	·	-11.1	-4.9	-3.9	0.3
CCN(CC)C(=O)CSC(Nc1ccc(F)cc1)=C(C#N)C#N	15.3	-16.0	-0.5	0.5	5.9
SMILES	D3 antag	D1 antagonist	D1 PAM	D3 ag	D1 agonist
CCOC(=O)C1CCCN(C(=O)c2ccc3c(c2)N(Cc2ccccc2F)C(=O)c2ccccc2S3=O)C1 (configuration not stated)	·	-35.7*	0.5	9.0	2.1
COc1ccc(S(=O)(=O)N2CCN(c3ccccc3OC)CC2)cc1OC	1.2	8.4	-5.1	0.2	1.7
O=[N+]([O-])c1ccccc1OCCCN1CCc2ccccc2C1	-102.7*	-26.2	-14.8	-21.4	1.6
COc1ccc(CCNC(=O)CSCc2nc(-c3cccc(C)c3)oc2C)cc1OC	·	-2.4	-2.8	2.0	4.6
CC1CCCCN1C(=O)CSc1nnc2c(n1)[nH]c1ccc(F)cc12 (configuration not stated)	9.1	-3.9	1.2	-1.0	0.0
CSc1ccccc1OCc1cc(C(=O)N2CCC(Oc3cccnc3)CC2)no1	·	-45.8*	-3.4	·	19.3
COc1cccc(CNCCSc2nnnn2C)c1OCc1ccc(Cl)cc1	·	-15.5	-2.3	-15.8	6.4
CNC(=S)N1C2CCCC1CC(NC(=O)c1ccc(C)cc1)C2 (configuration not stated)	96.0	·	·	0.8	·
CCC(=O)NC1CC2CCCC(C1)N2Cc1ccc(C)cc1 (configuration not stated)	-108.2*	10.6	-0.8	-19.7	0.9
O=C(CSc1nnc(CNC(=O)c2cccs2)o1)Nc1ccc2c(c1)OCO2	-2.4	-35.8*	-2.1	-0.2	-1.9
COc1cc(OC)c(NC(=O)Nc2c(C)n(C)n(-c3ccccc3)c2=O)cc1Cl	·	2.2	2.6	-2.9	0.0
COc1ccc([C@@H]2CC(=O)c3c(O)cc(O[C@@H]4OC(CO[C@@H]5OC(C)[C@H](O)[C@@H](O)[C@H]5O)[C@@H](O)[C@H](O)[C@H]4O)cc3O2)cc1O (some centres not stated)	4.0	·	·	-6.1	·
CCc1cccc(NC(=O)CSc2nc3ccsc3c(=O)n2CC)c1	·	-4.6	-1.2	10.8	13.9
O=C(CN1CCN(S(=O)(=O)N2CCCCC2)CC1)Nc1ccc(Cl)c(Cl)c1	-16.0	-79.3*	-13.1	15.0	43.2*
COc1cccc(CNC(=O)CCC2CCCN(C/C=C/c3ccccc3OC)C2)c1 (configuration not stated)	-54.6*	-17.0	-4.8	-12.8	6.0
CCOC(=O)C1CCN(C(=O)c2[nH]c3ccc(OC)cc3c2C)CC1	2.5	-67.3*	0.6	12.3	2.3
N#Cc1cc(-c2ccc(Cl)cc2)cn(Cc2c(Cl)cccc2Cl)c1=O	-50.3*	·	·	-0.5	·
CC(=O)N1CCC(N(Cc2ccco2)C(=O)Nc2ccc(Br)cc2F)CC1	·	6.0	-3.3	-24.1	-0.8
COC(=O)c1ccc(NC(=O)C(=O)c2c[nH]c3ccccc23)cc1	23.0	-6.8	-8.3	0.6	-1.4
CCc1ccc(-c2nc(CN3CCC(C(=O)NCCN(CC)c4ccccc4)CC3)c(C)o2)cc1	8.8	-22.5	-8.6	-2.0	32.2*
COP(=O)(OC)OC(c1ccc(Cl)cc1)P(=O)(OC)OC (configuration not stated)	·	·	·	83.7*	·
COc1ccc(C)cc1NS(=O)(=O)c1cc(Br)cc2c1N(C(C)=O)C(C)C2 (configuration not stated)	·	-11.4	0.9	-10.7	-1.4
CC(N)=Nc1ccc([N+](=O)[O-])cc1	-20.0	-0.7	2.1	2.4	3.7
CCOC(=O)c1c(-c2ccccc2)oc2ccc(OCC(O)CNCCN(C)C)cc12 (configuration not stated)	?	-48.4*	-7.7	-7.8	45.0*
CCOC(=O)C(Cc1c[nH]c2ccccc12)NC(=O)COc1ccc(Cl)c(C)c1 (configuration not stated)	·	-11.7	-1.1	19.6	0.4
CCc1c(C)c2ccc(OCC(=O)OC(C)C)c(C)c2oc1=O	56.5	-24.9	2.9	40.8*	10.9
